Source: the supplement of paper PMC3334620
Whole data set: some 33,000 sequences, median “E-score (-0.5 to 0.5)” near -0.016, cut for the highest 2% near 0.32. Shown is part of a subset that was picked to be rich in the highest values.

What follows are sequences tested against T1, Stp1 (UniProt B3LFK1) (assay: PBM E-score (8-mer binding enrichment) (E-score (-0.5 to 0.5)); higher = stronger / more preferred TF binding). Conditions: protein concentration: 200 nM; construct: GST-full length.
T1 sequence: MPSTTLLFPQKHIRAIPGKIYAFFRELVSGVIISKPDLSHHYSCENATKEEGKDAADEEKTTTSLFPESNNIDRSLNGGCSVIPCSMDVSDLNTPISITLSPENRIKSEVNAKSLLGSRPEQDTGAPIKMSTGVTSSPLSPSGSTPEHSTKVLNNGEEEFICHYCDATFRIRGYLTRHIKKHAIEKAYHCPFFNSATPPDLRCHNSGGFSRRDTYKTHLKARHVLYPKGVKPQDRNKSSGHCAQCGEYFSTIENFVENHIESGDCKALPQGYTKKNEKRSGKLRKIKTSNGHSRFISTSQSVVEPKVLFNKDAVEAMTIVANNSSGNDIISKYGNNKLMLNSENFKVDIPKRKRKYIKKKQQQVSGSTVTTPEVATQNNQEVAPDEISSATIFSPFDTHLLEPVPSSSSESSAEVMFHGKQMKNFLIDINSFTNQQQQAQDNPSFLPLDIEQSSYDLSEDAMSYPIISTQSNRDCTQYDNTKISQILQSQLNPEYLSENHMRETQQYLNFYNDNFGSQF
Method in brief: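 E-scores (a modified Wilcoxon-Mann-Whitney statistic) were assigned by the Universal PBM Analysis Suite to every ungapped eight-base word pooled with its reverse complement. The input came from universal all-10-mer Agilent arrays made double-stranded by primer extension and probed with GST-tagged yeast transcription factors at about 100-200 nM. Fluorescent anti-GST detected bound protein, and masliner normalised the scans.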

Sequence | PBM E-score
CGCTGGAG | -0.107
CATGATTA | 0.171
CGGCGACA | 0.369
GCTGCGAC | -0.089
AGGATATG | 0.0335
TAACGCCA | 0.133
TGATTCCA | -0.0134
ACAGATAG | -0.0308
AAGAGGCG | 0.298
TCCGCTCA | -0.102
AGCCGTGG | 0.334
GATAAGGC | 0.216
GGGGACGA | -0.249
ACGCGGAG | 0.111
ATATTCGG | 0.0873
GAGGCCCC | -0.125
GGACGGCC | 0.16
CTGCATGC | 0.12
CAAGGCGA | 0.194
ACCTAGAT | -0.159
AGATGCCC | 0.06
CCTGCGGC | 0.331
GAAGCGTC | -0.0144
CTGCACTC | 0.109
GACTGCTC | -0.287

Sequence | PBM E-score
GGGCGGTA | -0.128
AAGATTAA | 0.084
TAACAGCA | 0.174
AAAACAAA | 0.128
AGTGCCTC | 0.347
GCCGCGGC | 0.474
GCGGCTAC | 0.305
TCACGGAA | 0.173
CAACGGCA | 0.402
AGGCACCA | 0.366
AGCCTTGC | 0.325
GTCTACAA | -0.0248
CCGGCGTC | 0.0446
ATCTCCTC | -0.209
GTTAAGAA | 0.0825
AGTAGACA | 0.0181
ACCTATGG | -0.0452
GAGGAGGC | 0.00167
AAGCATCT | -0.17
ATGGCGCC | 0.34
CACAGAAA | -0.00471
GACGGCCC | 0.069
CCTGCTTA | -0.0853
CCTTACAG | 0.0881
AAAACATG | -0.00948

Sequence | PBM E-score
GGGCGAGA | -0.132
AGGAGAAT | -0.17
ACTGTCCT | -0.097
AGACGGGA | -0.12
TCACCGCA | -0.0824
CGGCCGTA | 0.37
CGTGCCCC | 0.0449
TCTCCGCA | -0.0488
GTGCTAAC | -0.0443
CCAAGACA | -0.137
AACGCGGC | 0.443
CCCTGGTC | -0.41
CAAGGCTC | 0.0922
CCGCGCCA | 0.252
GAGATTAC | -0.0779
GCCCTATA | 0.206
GTTGTGGA | -0.0929
CAACGCCG | 0.391
GGGCACAA | 0.202
ACCCGCAC | 0.129
CGAGGGCG | -0.052
AGAGAGTC | -0.173
CCTACGCC | -0.0289
CTATATTA | 0.177
CGAACAGA | 0.0325

Sequence | PBM E-score
AAGCCGCG | 0.418
CTGGGGGA | -0.35
ACAGGGCT | -0.0531
ATTGCCGA | 0.177
CTCAGGTC | -0.196
AACAACCA | 0.0647
AGGCGTTC | 0.0316
GACGCCAC | 0.0288
CGCGGAGA | 0.109
ACCGCGGC | 0.384
ACGGTTAA | 0.0599
GCGCACGC | -0.0354
CCGTGCAG | 0.315
CACGCATC | 0.0489
CTACCTCA | -0.152
CAGGGCAG | -0.114
CTGATGCC | 0.187
CAAACGGC | 0.459
TCGCGGAA | -0.0668
TGCCGCAA | 0.333
CGCGGCGA | 0.451
ACGGCCGT | 0.401
CGTCTTAC | -0.0611
ACACCGTA | -0.0212
AAACTCGG | -0.0615

Sequence | PBM E-score
CCCGCATA | 0.21
CCGCCTTA | 0.201
AGTTGGGA | -0.114
ACGCGCGA | 0.105
CATTGCGG | 0.158
CAAATGCC | 0.227
ATGCGGTA | 0.0546
CATTCGAC | -0.0891
ACCGTGCC | 0.313
CCGCCGAA | 0.216
CGACGCCA | 0.106
AGACGGAT | 0.14
CGGCAGCA | 0.333
AAGTTATC | -0.0807
AGCTGCGA | -0.129
AGTCGCCA | -0.199
CATATATA | 0.256
CCAACTAG | -0.0642
CCCGCGGC | 0.411
AGAGCCGC | 0.44
AACAGTCC | -0.215
GATTTGCC | 0.219
ATAGTGAG | -0.0378
GACACGGC | 0.479
CTCAGAAG | -0.0989

Sequence | PBM E-score
CGGCATAA | 0.358
AACGGCAA | 0.432
GGGGGCAC | -0.266
AGACGCCA | 0.00574
AACTCTAA | -0.00844
AACGGGCT | -0.293
CGCCGCCG | 0.402
AGACCAAT | -0.0691
CCGCACGG | 0.448
AGGCGCGA | 0.392
CCGAGGCA | 0.179
AGCATTAC | -0.0767
CGTGCGGC | 0.476
TCGGCAAA | 0.0291
AACGCTCC | -0.122
CGGCATAC | 0.27
CCTTGATC | 0.1
AGCGTGCC | 0.126
TACCGCAA | 0.117
AACGGCGA | 0.452
GTTGGGCA | 0.0977
CGCGCGAA | 0.129
ATAAGGCG | 0.365
ACGTTTAT | 0.0901
CTAATGCC | 0.221

Sequence | PBM E-score
ACAGCTCT | -0.306
CACGGTAC | 0.0963
AAGAGGCT | 0.0613
ACACGGCT | 0.458
ACTCCCAG | -0.264
ACGGCTAC | 0.407
ACGGCGAG | 0.437
CCAAAGAA | 0.068
ACTGTTCC | -0.131
CAAGACCC | -0.272
ACTACGGG | -0.222
GTAGGTCA | -0.249
AGGCACCG | 0.272
AAATAAGG | 0.0174
GAAGCGGC | 0.426
AACGGCCT | 0.151
CCGTGCCA | 0.35
CCAAGAGC | 0.0254
ATCGTAGG | -0.121
AACGCCGA | 0.292
AAAATGCT | 0.164
ACATGGCT | -0.137
AGCACCAC | -0.134
